Reference: ChEMBL document CHEMBL4513216, “Probing the Open Global Health Chemical Diversity Library for Multistage-Active Starting Points for Next-Generation Antimalarials” (ACS Infect Dis, 2020)
Among all 69,000 compounds or so, about 8,600 (12%) showed an effect of 50% or more. The sample holds strong results, similar compounds and a random draw of the others, so the mix is not that of the screen.

Test system: Plasmodium berghei
Test: Screen against P. berghei liver stage (PbLuc), transformed with Luciferase, at 10uM
Type: functional, HepG2
Details: tested at 10 uM

Compared with `NC(=O)c1ccc(N2CCN(CCCc3cn[nH]c3)CC2)cc1`, `COC(=O)c1ccc(N2CCN(CCS(C)(=O)=O)C(C)C2)cc1` (stereo unspecified) is higher in INHIBITION: -62.8% for the first, 0.411% for the second.

Going from `CCN(CC)CC1CN(Cc2ccco2)Cc2nccn2C1` (stereo unspecified) to `Cc1cccc(CNC(=O)NCC2CCN(Cc3ncc[nH]3)C2)c1` (stereo unspecified), the INHIBITION rises from -33.9% to 4.68%.

Going from `CCc1nc(CN2CCN(C(=O)C3(C#N)CCCCC3)CC2)cs1` to `Cc1nc(CN2CCN(C(=O)NC(C)c3cccnc3)CC2)cs1` (stereo unspecified), the INHIBITION rises from -9.37% to 41.5%.

Going from `COc1ccc(-c2n[nH]c(C)c2CC(=O)N2CCOCC2)cc1` to `COc1ccc(-c2n[nH]c(C)c2CC(=O)NCCN2CCOCC2)cc1`, the INHIBITION falls from 51.3% to 29.3%.

Going from `COc1ccc(-c2n[nH]c(C)c2CC(=O)NCC2CCOCC2)cc1` to `Cc1[nH]nc(-c2ccc(F)cc2)c1CC(=O)NCC1CCOCC1`, the INHIBITION falls from 51.9% to 9.55%.

Compared with `COc1ccc(-c2n[nH]c(C)c2CC(=O)NCC2CCCO2)cc1` (stereo unspecified), `COc1ccc(-c2cc3cccn(CC(=O)N4CCOCC4)c-3n2)cc1` is lower in INHIBITION: 39.7% for the first, -23.4% for the second.

Going from `COCCN(Cc1cnn(C)c1)C(=O)C1CCC(=O)N(C2CCCC2)C1` (stereo unspecified) to `CN(C)c1ncccc1CNC(=O)NCCN(C)C1CCCC1`, the INHIBITION rises from 20.3% to 28.8%.

Compared with `CC1(C)C[C@H](CCNC(=O)c2ccncc2)c2ccccc2O1`, `CC(C)Oc1ccc(CNC(=O)NCc2ccncc2)cc1F` is higher in INHIBITION: 27.8% for the first, 29.5% for the second.

First: O=C1CC(N(C(=O)c2ccc(Cl)c(Cl)c2)C2CC2)C(=O)N1 (stereo unspecified)
Second: CN(c1ncc(C(N)=O)cc1Cl)C1CCC(c2ccccc2)CC1 (stereo unspecified)
The INHIBITION of the first is lower: 31.8% for the first, 38.1% for the second.

Compared with `O=c1ccc(-n2ccnc2)nn1CCNS(=O)(=O)c1ccc(F)c(Cl)c1`, `O=c1ccc(-n2ccnc2)nn1CCNS(=O)(=O)c1ccc(Br)cc1` is higher in INHIBITION: -1.99% for the first, 59.3% for the second.

Going from `O=c1ccc(-n2ccnc2)nn1CCNS(=O)(=O)c1ccccc1Cl` to `O=S(=O)(CCN1CCc2c(ncn2C2CC2)C1)c1ccccc1`, the INHIBITION falls from 35.1% to -11.4%.

Going from `CN(Cc1ncc[nH]1)C(=O)C(C)(C)NC(=O)c1cccs1` to `CN(CCc1cccs1)C(=O)Nc1cccc(S(C)(=O)=O)c1`, the INHIBITION falls from 9.79% to -93.6%.

Going from `CC(NC(=O)N1CCC(n2cncn2)CC1)c1ccc(F)cc1` (stereo unspecified) to `CC(=O)N1CCC(n2nccc2-c2cnc(N3CCCC3)nc2)CC1`, the INHIBITION rises from 17.4% to 33.7%.

Going from `CCS(=O)(=O)N1CCC[C@]2(C(=O)N(C)C)CN(c3ccccn3)C[C@@H]2C1` to `CCS(=O)(=O)N1CCC2(CC1)CN(Cc1ccccn1)C(=O)CO2`, the INHIBITION rises from 4.92% to 35.8%.

First: CN(C)Cc1nnc(C2CCN(c3ncccn3)CC2)n1C1CC1
Second: Cc1cc(C)nc(N2CCC(c3nnc(CN(C)C)n3C3CC3)CC2)n1
The INHIBITION of the first is higher: -12.1% for the first, -46.8% for the second.

First: Cc1cnc(C)c(N2CCC(c3nnc(CN(C)C)n3C3CC3)CC2)n1
Second: c1cc2nccc(CC3CCCN(C4CCOCC4)CC3)c2cn1 (stereo unspecified)
The INHIBITION of the first is higher: 77.8% for the first, 15.9% for the second.

Going from `CCc1c(C)nc2n(c1=O)CC(C(=O)NCc1cccs1)CS2` (stereo unspecified) to `Cc1cc(C)nc(N2CC=C[C@@H]2C(=O)NCc2ccc3c(c2)OCO3)n1`, the INHIBITION falls from 35.8% to 4.41%.

Compared with `c1ccc(O[C@@H]2CC[C@H]3[C@H]2OCCN3Cc2ccsc2)nc1`, `c1ccc(O[C@H]2CC[C@H]3[C@H]2OCCN3Cc2nccs2)nc1` is lower in INHIBITION: 20.9% for the first, 6.8% for the second.

First: c1ccc(CN2CCO[C@H]3[C@H](OCCN4CCCC4)CC[C@@H]32)nc1
Second: O=C(CO[C@@H]1CC[C@H]2[C@H]1OCCN2Cc1ccccn1)N1CCCC1
The INHIBITION of the first is lower: 26.8% for the first, 54.1% for the second.

Compared with `O=C(CO[C@@H]1CC[C@H]2[C@H]1OCCN2c1ncccn1)N1CCCC1`, `c1ccc(O[C@@H]2CC[C@H]3[C@H]2OCCN3CC2CCOCC2)nc1` is higher in INHIBITION: 24.6% for the first, 56.1% for the second.

First: Fc1ccc(CN2CCO[C@H]3[C@H](Oc4ccccn4)CC[C@@H]32)cc1
Second: COc1ccc(CN2CCO[C@H]3[C@H](Oc4ccccn4)CC[C@@H]32)cc1
The INHIBITION of the first is higher: 61.5% for the first, 41.2% for the second.

Compared with `Cc1cccc(CN2CCO[C@H]3[C@H](Oc4ccccn4)CC[C@@H]32)n1`, `FC(F)(F)c1cccc(OC2CCN(Cc3ccccn3)CC2)c1` is higher in INHIBITION: -49.6% for the first, 40.7% for the second.

Going from `CC(C)n1c(=O)c2ccccc2n(CCN2CCCCC2)c1=O` to `O=C(Cn1c(-c2ccco2)cc2cccnc21)N1CCCC1`, the INHIBITION falls from 3.19% to -16.8%.

Going from `COc1ccc(C)cc1C(=O)NC1(C#N)CCOCC1` to `Cc1ccccc1C1(C(=O)NCCN(C(C)C)C(C)C)CCOCC1`, the INHIBITION falls from 42.1% to -52.66%.

Compared with `Cc1cc(C(=O)CN2CCN(c3cnccn3)CC2)c(C)n1C(C)C`, `CCOc1ccnc(N2CCN(C(=O)c3ccc(C#N)cc3)CC2)n1` is higher in INHIBITION: 17.7% for the first, 36.1% for the second.

Going from `N#Cc1ccc(CNCCn2cccn2)c(F)c1` to `CCN(CC)C(=O)c1ccc(CNc2ncc(C#N)cc2Cl)cc1`, the INHIBITION falls from 20.74% to -22.8%.

Compared with `CCCc1noc(CNc2cc(C[S+](C)[O-])ccc2Cl)n1` (stereo unspecified), `CCCc1nc(CNc2cc(CS(C)(=O)=O)ccc2Cl)no1` is higher in INHIBITION: 30.9% for the first, 52.2% for the second.

First: CCCc1nc(CNc2ccc(F)c(F)c2)no1
Second: Cc1cccc(C)c1NCc1noc(C2CC2)n1
The INHIBITION of the first is lower: -9.51% for the first, 36.3% for the second.

Going from `CS(=O)(=O)Cc1ccc(Cl)c(NCc2noc(C3CC3)n2)c1` to `Clc1ccc(C2(NCc3noc(C4CC4)n3)CCC2)cc1`, the INHIBITION falls from 57.8% to 8.18%.

First: CC(=O)N[C@H]1CCO[C@@H](c2cccc(NC(=O)Cc3ccccc3)c2)C1
Second: Cc1cc(CNC(=O)NCCC(=O)N2CCCc3ccccc32)no1
The INHIBITION of the first is lower: 13.205% for the first, 17.1% for the second.

First: CCc1nnc(CN2CCOC(Cn3cc(C)cn3)C2)o1 (stereo unspecified)
Second: CCc1nc(C2CCCN2C(=O)CCCn2cncn2)no1 (stereo unspecified)
The INHIBITION of the first is higher: 15.5% for the first, -59.4% for the second.

Compared with `CC(=O)N1CCCN(C(=O)C(C)n2cncn2)CC1` (stereo unspecified), `CCN1CC2(CC1=O)CN(C(=O)NC(C)C)CCN(C(=O)C(C)C)C2` (stereo unspecified) is higher in INHIBITION: 10% for the first, 30.5% for the second.

Compared with `CCc1cc(NCCCc2nc(C)no2)nc(-c2ccncc2)n1`, `COc1ccc(Cl)cc1C(=O)NCCNc1cnccn1` is lower in INHIBITION: 17.6% for the first, -21.8% for the second.

First: O=C(c1ccncc1)N1CCC(Oc2cccc(C(F)(F)F)c2)CC1
Second: O=C(c1cccnc1)N1CCC(Oc2cccc(C(F)(F)F)c2)CC1
The INHIBITION of the first is lower: 10.5% for the first, 27.6% for the second.

First: O=c1ccn([C@H]2CCN(Cc3ncc[nH]3)CC[C@@H]2O)c(=O)[nH]1
Second: Fc1cccc(OC2CCN(Cc3ncc[nH]3)CC2)c1
The INHIBITION of the first is lower: 24.4% for the first, 40% for the second.

Compared with `Nc1cc(C(=O)N2CCC(Oc3cccc(C(F)(F)F)c3)CC2)ccn1`, `Nc1ccc(C(=O)N2CCC(Oc3cccc(C(F)(F)F)c3)CC2)cn1` is lower in INHIBITION: 38.3% for the first, 29.8% for the second.

Going from `OC1(CN2CCC(Oc3cccc(C(F)(F)F)c3)CC2)CCNC1` (stereo unspecified) to `OC1(CN2CCC(Oc3cccc(C(F)(F)F)c3)CC2)CNCCOC1` (stereo unspecified), the INHIBITION falls from 87.7% to 37.1%.

Going from `FC(F)(F)c1cccc(OC2CCN(Cc3ncc[nH]3)CC2)c1` to `FC(F)(F)c1cccc(OC2CCN(Cc3c[nH]cn3)CC2)c1`, the INHIBITION rises from 79.7% to 88%.

First: OC1(CN2CCC(Oc3cccnc3)CC2)CNCCOC1 (stereo unspecified)
Second: Cc1cccc(OC2CCN(Cc3ncc[nH]3)CC2)c1
The INHIBITION of the first is lower: -16.8% for the first, 53.2% for the second.

Compared with `O=C(c1ccc(=O)[nH]c1)N1CCC(Oc2cccc(C(F)(F)F)c2)CC1`, `O=C(c1ccc(N2CCOCC2)cc1)N1CCCC(n2ccnc2)C1` (stereo unspecified) is lower in INHIBITION: 50.1% for the first, 41.415% for the second.

First: O=C1CC2(CCN(c3nncs3)C2)CN1c1cccc(F)c1 (stereo unspecified)
Second: CN1C(=O)CCCC12CCCN(C(=O)c1ccc3c(c1)OCO3)C2 (stereo unspecified)
The INHIBITION of the first is higher: -6.3% for the first, -36.8% for the second.

First: CN(C)C(=O)N1C[C@@H]2COC[C@]2(CNS(C)(=O)=O)C1
Second: CCOC(=O)[C@H]1[C@@H](O)C(=O)N(C)C12CCN(C(=O)OCC)CC2
The INHIBITION of the first is lower: 14.2% for the first, 20% for the second.

Compared with `CC(=O)N1CCO[C@@H]2CN(Cc3ccccc3Cl)C[C@@H]2C1`, `CCOC(=O)[C@H]1[C@@H](O)C(=O)N(C)C12CCN(C(=O)c1ccccc1)CC2` is higher in INHIBITION: 38.5% for the first, 58.5% for the second.

Compared with `CN(C)[C@@H]1CN(C(=O)Cc2cccs2)[C@@H]2CCCO[C@H]12`, `O=C(C1CCOCC1)N1CC[C@@H](O)[C@@H]1Cc1ccncc1` is lower in INHIBITION: 24.6% for the first, -2.35% for the second.

First: CCOC(=O)C1CCN(Cc2csc(-c3ccc(C)o3)n2)CC1
Second: CCOC(=O)[C@@H]1[C@@H](O)C(=O)N(C)C12CCN(C(=O)c1ccco1)CC2
The INHIBITION of the first is higher: 0.914% for the first, -3.5% for the second.

First: CCN(CC)S(=O)(=O)NCc1ccc(-c2ccc(C(N)=O)c(C)n2)cc1
Second: CC(C)Oc1ccc(NCc2ccc([S+](C)[O-])cc2)c(F)c1 (stereo unspecified)
The INHIBITION of the first is lower: -5.8% for the first, 93.1% for the second.

First: CC(C)Oc1ccc(CNC(=O)CC(F)(F)F)cc1F
Second: CN(Cc1ccc(C#N)cc1)C(=O)c1ccn(C)c(=O)c1
The INHIBITION of the first is lower: -4.69% for the first, 33.4% for the second.

Going from `CN(Cc1cccc(C#N)c1)c1ncc(C(N)=O)cc1Cl` to `CN(Cc1cccc(C(N)=O)c1)c1ncc(C#N)cc1Cl`, the INHIBITION falls from 66.3% to 61.1%.

Compared with `CN(Cc1ccc(C#N)cc1)c1ncc(C(N)=O)cc1Cl`, `COc1cccc(CN(C)c2ncc(C(N)=O)cc2Cl)c1` is lower in INHIBITION: 65.4% for the first, 26.9% for the second.

Going from `COCCN(CCOC)c1ncc(C#N)cc1Cl` to `CN(Cc1cccc(C#N)c1)Cc1nc2c(cnn2C)c(=O)[nH]1`, the INHIBITION rises from -2.39% to 44.3%.

First: CN(Cc1cccc(C(N)=O)c1)c1ncc(C(N)=O)cc1Cl
Second: OC(COc1ccccc1)CN1CCc2c(ncn2C2CC2)C1 (stereo unspecified)
The INHIBITION of the first is higher: 49.1% for the first, 5.97% for the second.

First: CC(C)S(=O)(=O)CCN1CCc2c(ncn2C2CC2)C1
Second: CS(=O)(=O)CCN1CCc2c(ncn2C2CC2)C1
The INHIBITION of the first is higher: 67.1% for the first, -2.43% for the second.

Compared with `Cc1ccc(OCC(O)CN2CCc3c(ncn3C3CC3)C2)cc1` (stereo unspecified), `OC(CN1CCOCC1)CN1CCc2c(ncn2C2CC2)C1` (stereo unspecified) is lower in INHIBITION: 58.5% for the first, 13.5% for the second.
